In the library only some 4.3% were active in any assay of this set; here they are far more common.
sPLA2-III inh – Inhibits HGIII-sPLA2 liposome hydrolysis, primary screen. QFRET BODIPY PC-A2 liposome hydrolysis, fluorescence. AID 743126. hit rate 0.56% among 370,000. inhibition, % at 12.2 µM. Q9NZ20;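 active means inhibition above mean plus 3 SD of compounds lying within the high and low control bounds, cut at about 19% in these data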;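 further: 0% = median of test compound wells and 100% = no enzyme DMSO wells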
ADAM17 inh – ADAM17 inhibition, QFRET primary screen; P78536; recombinant ADAM17, EDANS/DABCYL FRET peptide cleavage; inhibition, % at 6.95 µM; hit rate 0.83% among 370,000; AID 720648;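 active means inhibition above the mean of compounds lying between control limits plus 3 SD, set per campaign, cut at about 8.5% in these data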;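 further: 0% = DMSO-only wells as the low control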
ADAM10 inh – ADAM10 inhibition, QFRET primary screen; O14672; hit rate 0.62% among 370,000; inhibition, % at 7 µM; recombinant ADAM10, EDANS/DABCYL FRET peptide cleavage, 3 h;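 active means inhibition above a per-campaign cutoff equal to the mean of compounds falling between control-based bounds plus 3 SD, cut at about 20% in these data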;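 further: 0% = DMSO wells while the 100% control is not disclosed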
Target sequence (O14672 214-748 limits assumed): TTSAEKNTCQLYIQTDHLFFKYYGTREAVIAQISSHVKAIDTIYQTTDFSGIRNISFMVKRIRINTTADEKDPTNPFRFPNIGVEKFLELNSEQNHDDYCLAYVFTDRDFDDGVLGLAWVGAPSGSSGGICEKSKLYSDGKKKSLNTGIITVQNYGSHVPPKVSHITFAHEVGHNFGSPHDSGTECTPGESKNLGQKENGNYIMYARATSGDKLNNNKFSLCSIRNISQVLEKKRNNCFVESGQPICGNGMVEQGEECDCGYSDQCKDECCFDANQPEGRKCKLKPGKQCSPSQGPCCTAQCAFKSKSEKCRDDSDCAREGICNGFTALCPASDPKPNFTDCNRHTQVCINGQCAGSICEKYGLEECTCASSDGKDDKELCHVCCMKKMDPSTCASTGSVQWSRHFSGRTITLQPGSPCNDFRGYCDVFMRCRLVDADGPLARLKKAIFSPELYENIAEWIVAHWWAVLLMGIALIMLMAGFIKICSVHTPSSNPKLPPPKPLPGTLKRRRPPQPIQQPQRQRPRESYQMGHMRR
GRIN3A LBD mod – modulates the human NR3A ligand-binding domain; hit rate 2.5% among 340,000; AID 1259313; NR3A LBD differential scanning fluorimetry, Tm shift; 0% = protein alone, 100% = glycine-bound protein; Tm shift relative to glycine control, % at 25 µM;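 active means melting temperature shift of at least 10% of the positive control shift, at one fixed dose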
FAS-TE inh – inhibitors of human fatty acid synthase thioesterase domain; recombinant FAS-TE, OMFH fluorogenic substrate, fluorescence endpoint; inhibition, % at 15 µM; hit rate 0.67% among 360,000;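 active means compounds whose normalised, plate-corrected inhibition of enzyme fluorescence in the single-dose primary screen is 50% or more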;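 further: 0% = DMSO with enzyme and 100% = substrate without enzyme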
ADAM10 confirm – human ADAM10 inhibition, confirmation; ADAM10 QFRET peptide cleavage, EDANS fluorescence; hit rate 1% among 2,100; shares compounds with ADAM10 inh; AID 743208; inhibition, % at 6.95 µM;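 active means inhibition above about 20% chosen separately for each screening run, limit read from the data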;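 further: 0% = DMSO wells and 100% = marimastat wells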
ADAM17 counter – inhibits human ADAM17 in ADAM10 exosite counter-screen; AID 743214; ADAM17 QFRET peptide cleavage, EDANS fluorescence; shares compounds with ADAM10 inh; inhibition, % at 6.95 µM; hit rate 0.5% among 2,100;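 active means mean triplicate inhibition above the solvent-only control wells' mean plus 3 SD, cut at about 12% in these data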;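 further: 0% = DMSO wells and 100% = marimastat wells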
ADAM10 ctr – counter-screen for ADAM17 exosite inhibitors: inhibitors of human ADAM10. inhibition, % at 6.95 µM. recombinant ADAM10, EDANS/DABCYL FRET peptide cleavage, 3 h. shares compounds with ADAM17 inh. AID 743256. hit rate 47% among 2,900;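 active means mean inhibition over the triplicate runs exceeds the activity threshold set in the earlier primary screen, cut at about 20% in these data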;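 further: 0% = DMSO wells and 100% = marimastat wells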
ADAM17 confirm – human ADAM17 inhibition, confirmation | shares compounds with ADAM17 inh | recombinant ADAM17, EDANS/DABCYL QFRET peptide cleavage | inhibition, % at 6.95 µM | hit rate 65% among 2,900 | AID 743257;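 active means mean inhibition across replicates above the hit cutoff set in the primary screen, cut at about 8.5% in these data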;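 further: 0% = DMSO wells and 100% = marimastat wells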
hGIII sPLA2 conf – human GIII-sPLA2 inhibition, confirmation; shares compounds with sPLA2-III inh; recombinant hGIII-sPLA2, BODIPY PC-A2 QFRET fluorescence; inhibition, % at 12.2 µM; hit rate 34% among 2,000; AID 743280;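 active means mean inhibition across triplicates above the hit cutoff set in the earlier primary screen, cut at about 19% in these data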;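 further: 0% = enzyme with DMSO and 100% = DMSO wells lacking enzyme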
BODIPY interf – 535nm fluorescence interference, HGIII-sPLA2 counter-screen; inhibition, % at 12.2 µM; hit rate 8.5% among 2,000; shares compounds with sPLA2-III inh; AID 743282; BODIPY FL product fluorescence interference, QFRET;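 active means average inhibition above the solvent-only control mean plus 3 SD, cut at about 6% in these data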;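 further: 0% = DMSO with substrate plus product and 100% = DMSO with substrate alone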
* hit, by the source's call.

Results for Cc1ccc(S(=O)(=O)N(C)C)cc1NC(=S)NNC(=O)C1CC1 ?
sPLA2-III inh: 29.8*; ADAM17 inh: -2.4; ADAM10 inh: 20.0*; GRIN3A LBD mod: 2.4; FAS-TE inh: -12.5; ADAM10 confirm: 0.3; ADAM17 counter: -0.2; hGIII sPLA2 conf: 18.8; BODIPY interf: -1.4

How did CCCCS(=O)CC(CS(=O)CCCC)OC(=O)c1ccccc1 (configuration not stated) do in these assays?
sPLA2-III inh: 9.5; ADAM17 inh: -4.7; ADAM10 inh: -4.8; GRIN3A LBD mod: -2.2; FAS-TE inh: -11.1

How did COc1cc(O)c(C(CCN2CCN(c3ccccc3)CC2)c2ccc3c(c2)OCO3)c(OC)c1 (configuration not stated) do in these assays?
sPLA2-III inh: -2.8; ADAM17 inh: 12.4*; ADAM10 inh: 24.2*; GRIN3A LBD mod: -25.2; FAS-TE inh: 24.7; ADAM10 confirm: 8.8; ADAM17 counter: 3.2; ADAM10 ctr: 8.8; ADAM17 confirm: 6.0

How did CC(=O)c1c(C)nc2sc3c(=N)n(N)cnc3c2c1-c1ccc(Cl)cc1 do in these assays?
sPLA2-III inh: 30.3*; ADAM17 inh: 0.9; ADAM10 inh: 20.8*; GRIN3A LBD mod: -6.7; FAS-TE inh: -2.4; ADAM10 confirm: 2.5; ADAM17 counter: 0.7; hGIII sPLA2 conf: 3.6; BODIPY interf: -9.1

How did COc1ccccc1N(C)S(=O)(=O)c1ccc(C(=O)NNC(=O)c2ccccc2O)cc1 do in these assays?
sPLA2-III inh: 20.1*; ADAM17 inh: 9.0*; ADAM10 inh: 22.3*; GRIN3A LBD mod: -3.6; FAS-TE inh: 1.8; ADAM10 confirm: 5.7; ADAM17 counter: 3.1; ADAM10 ctr: 19.1; ADAM17 confirm: 12.4*; hGIII sPLA2 conf: 2.0; BODIPY interf: 1.0

How did CC(C)Cn1c(-c2ccc(Br)cc2)c[nH]c1=S do in these assays?
sPLA2-III inh: 28.0*; ADAM17 inh: 14.4*; ADAM10 inh: 25.9*; GRIN3A LBD mod: 1.6; FAS-TE inh: 5.9; ADAM10 confirm: 0.8; ADAM17 counter: 0.1; ADAM10 ctr: 5.9; ADAM17 confirm: 9.0*; hGIII sPLA2 conf: 37.5*; BODIPY interf: 5.5

Results for Cn1c(C(=O)N2CCN(Cc3ccc4c(c3)OCO4)CC2)cc2c(=O)n(C)c3ccccc3c21 ?
sPLA2-III inh: 17.1; ADAM17 inh: -13.2; ADAM10 inh: -47.2; GRIN3A LBD mod: -3.1; FAS-TE inh: 6.4

How did COc1ccc2c(c1)C1C=CCC1C(c1cc3c(cc1Br)OCO3)N2 (configuration not stated) do in these assays?
sPLA2-III inh: 20.4*; ADAM17 inh: 9.1*; ADAM10 inh: 22.2*; GRIN3A LBD mod: -6.0; FAS-TE inh: 17.6; ADAM10 confirm: 3.0; ADAM17 counter: 2.1; ADAM10 ctr: -2.5; ADAM17 confirm: 0.1; hGIII sPLA2 conf: 33.9*; BODIPY interf: 8.9*

What do the screens show for `CC(C)C1N=C(NC(=O)OCc2ccccc2)NC1=O` (configuration not stated) (tested in a mixture with another compound)?
sPLA2-III inh: 18.9; ADAM17 inh: -3.1; ADAM10 inh: -16.5

Results for CCOC(=O)C1(Cc2cccc(Cl)c2)CCCN(C(=O)CCOC)C1 (configuration not stated) ?
sPLA2-III inh: 6.3; ADAM17 inh: -2.2; ADAM10 inh: 0.0; GRIN3A LBD mod: -1.9; FAS-TE inh: 0.3

What do the screens show for `Cn1cccc1C(=O)Nc1ccc(Cl)c(S(=O)(=O)N2CCCCC2)c1`?
sPLA2-III inh: -5.1; ADAM17 inh: 16.9*; ADAM10 inh: 39.9*; GRIN3A LBD mod: -3.0; FAS-TE inh: 14.7; ADAM10 confirm: 3.3; ADAM17 counter: 0.7; ADAM10 ctr: 10.2; ADAM17 confirm: 6.4

What do the screens show for `CN(CC(=O)Nc1ccc(F)cc1Cl)Cc1cccs1`?
sPLA2-III inh: -2.6; ADAM17 inh: 2.7; ADAM10 inh: -3.0; GRIN3A LBD mod: -0.8; FAS-TE inh: 7.8

What do the screens show for `CCn1c2ccccc2c2cc(NC(=O)c3cc4c(C)nn(-c5ccccc5)c4s3)ccc21`?
sPLA2-III inh: 3.4; ADAM17 inh: -2.5; ADAM10 inh: -13.4

Results for CCCCN1CCN(C(=O)Cn2c(=O)c3ccccc3n(CC)c2=O)CC1 ?
sPLA2-III inh: 1.7; ADAM17 inh: 3.6; ADAM10 inh: -7.5

How did CCOC(=O)c1c(CSc2ccccc2)oc2ccc(O)cc12 do in these assays?
sPLA2-III inh: -41.1; ADAM17 inh: 11.3*; ADAM10 inh: 28.9*; GRIN3A LBD mod: -1.7; FAS-TE inh: 38.2; ADAM10 confirm: 6.5; ADAM17 counter: 2.4; ADAM10 ctr: 42.3*; ADAM17 confirm: 15.9*

Results for O=C(O)CCCCCNc1nc2ncn(Cc3ccccc3)c2c(=O)[nH]1 ?
sPLA2-III inh: 16.2; ADAM17 inh: -3.4; ADAM10 inh: 3.4; GRIN3A LBD mod: -1.0; FAS-TE inh: -10.1

Results for O=C(O)c1ccccc1C=NNc1ccc([N+](=O)[O-])cn1 ?
sPLA2-III inh: 12.9; ADAM17 inh: -2.8; ADAM10 inh: -7.9; GRIN3A LBD mod: 0.2; FAS-TE inh: -4.7

What do the screens show for `Cc1cc(N2CCN(CC(C)(C)O)C[C@@H]2C)ccc1N1CCN(CC(C)(C)O)[C@@H](C)C1`?
sPLA2-III inh: 13.0; ADAM17 inh: -1.9; ADAM10 inh: -9.4

How did COc1cc(O)c2c(=O)c3c(O)ccc(O)c3oc2c1 do in these assays?
sPLA2-III inh: 22.1*; ADAM17 inh: 2.2; ADAM10 inh: 82.6*; GRIN3A LBD mod: -3.2; FAS-TE inh: -4.1; ADAM10 confirm: 3.0; ADAM17 counter: 0.1; hGIII sPLA2 conf: 7.2; BODIPY interf: -3.3

Results for COc1ccc(C=Nn2c(-c3ccccc3F)n[nH]c2=S)cc1OCc1ccccc1 ?
sPLA2-III inh: -2.4; ADAM17 inh: -1.3; ADAM10 inh: 8.9

Screens (PubChem)
